# Measured values published in PubChem BioAssay (Tox21).
# A number with no mark means an inactive call. Records with an inconclusive call do not appear. Entries that show only a call come without a potency. Activity calls are given as the source filed them. Unless noted, calls follow the shape of the dose curve; as a rule, active = well fitted curve in the direction sought with a large enough effect in the repeat runs; inconclusive = weak or mixed curves; inactive = no such curve, though single readings can be large; an effect the other way counts as inactive or inconclusive.
# What was measured:
# [1] = qHTS assay to identify small molecule agonists of the hypoxia (HIF-1) signaling pathway - cell viability counter screen (AID 1224844; calls by dose curve; also: nearly all actives have a fitted effect of over 50% in size; also: potency is read from the fitted curve at half-maximal effect)
# In short: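 Tox21 10K compounds were added to HRE-bla ME-180 cells (0.5% dialyzed FBS) and incubated 17 hrs at 37C; ATP-based CellTiter-Glo luminescence then reported cell viability in the same wells.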
# [2] = qHTS assay to identify small molecule agonists of H2AX (AID 1224845; active = well fitted activation curve with a large enough effect in the signal ratio in the repeat runs, not every such curve was filed as active; the % refers to the signal ratio; also: potency is read from the fitted curve at half-maximal effect)
# In short: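 Wild-type CHO-K1 cells, plated overnight, exposed 3hr at 37C to 15 concentrations (0.76% DMSO final). Lysed, then HTRF anti-pH2AX (S139) cryptate and anti-H2AX-d2 antibodies, 24 hr room temperature; 665/620 nm emission read.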
# [3] = qHTS assay to identify small molecule agonists of H2AX - cell viability counter screen (AID 1224847; calls by dose curve; also: top concentration of the series differs between compounds; nearly all actives have a fitted effect of over 30% in size)
# In short: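 Cytotoxicity counter screen in wild-type CHO-K1 cells: a 3 hr compound treatment at 37C across 15 concentrations, followed by CellTiter-Glo luminescence to gauge viable cells.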
# [4] = qHTS RealTime-Glo MT Cell Viability Assay in HepG2 cells - 24 hour (AID 1224867); also: nearly all actives have a fitted effect of over 50% in size
# In short: (§1)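 Cell number in HepG2 cultures estimated from NanoLuc luminescence generated by metabolic reduction of a prosubstrate by living cells. The homogeneous, nonlytic format allowed repeated reads at 0, 8, 16, 24, 32 and 40 h of compound exposure.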
# [5] = A CellTox Green Cytotoxicity Assay to monitor cytotoxicity in HEK293 cells - 0 hour (AID 1224869); also: nearly all actives have a fitted effect of over 50% in size
# In short: (§2)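 Cytotoxicity was tracked continuously in HEK293 cells by a DNA-binding dye excluded from viable cells. Compounds were transferred in DMSO 5 h after seeding; fluorescence was recorded at intervals up to 40 h.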
# [6] = qHTS RealTime-Glo MT Cell Viability Assay in HepG2 cells - 40 hour (AID 1224870); also: nearly all actives have a fitted effect of over 50% in size
# In short: (§3)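 HepG2 cells (600/well) mixed with RealTime-Glo MT reagent, settled 5 h at 37 C/5% CO2 before compound addition. Nonlytic NanoLuc luminescence from viable-cell prosubstrate reduction read repeatedly during 40 h treatment at 37 C.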
# [7] = A CellTox Green Cytotoxicity Assay to monitor cytotoxicity in HEK293 cells - 40 hour (AID 1224871); also: nearly all actives have a fitted effect of over 45% in size; also: potency is read from the fitted curve at half-maximal effect
# In short: as §2
# [8] = qHTS RealTime-Glo MT Cell Viability Assay in HepG2 cells - 8 hour (AID 1224873); also: nearly all actives have a fitted effect of over 55% in size
# In short: as §3
# [9] = A CellTox Green Cytotoxicity Assay to monitor cytotoxicity in HEK293 cells - 24 hour (AID 1224875); also: nearly all actives have a fitted effect of over 45% in size; also: potency is read from the fitted curve at half-maximal effect
# In short: as §2
# [10] = A CellTox Green Cytotoxicity Assay to monitor cytotoxicity in HepG2 cells - 16 hour (AID 1224876); also: nearly all actives have a fitted effect of over 45% in size
# In short: (§4)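 Real-time, homogeneous cytotoxicity readout: dead-cell DNA staining by CellTox Green in HepG2 monolayers, fluorescence measured at timed intervals up to 40 h of continuous compound exposure.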
# [11] = qHTS RealTime-Glo MT Cell Viability Assay in HepG2 cells - 32 hour (AID 1224877); also: nearly all actives have a fitted effect of over 55% in size
# In short: as §1
# [12] = A CellTox Green Cytotoxicity Assay to monitor cytotoxicity in HepG2 cells - 24 hour (AID 1224878); also: nearly all actives have a fitted effect of over 45% in size; also: potency is read from the fitted curve at half-maximal effect
# In short: as §4
# [13] = A CellTox Green Cytotoxicity Assay to monitor cytotoxicity in HepG2 cells - 40 hour (AID 1224879); also: nearly all actives have a fitted effect of over 40% in size; also: potency is read from the fitted curve at half-maximal effect
# In short: as §4
# [14] = qHTS assay to identify small molecule agonists of the hypoxia (HIF-1) signaling pathway (AID 1224846; active = well fitted activation curve with a large enough effect in the signal ratio in the repeat runs, not every such curve was filed as active; the % refers to the signal ratio)
# In short: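 Steps: seed ME-180 HRE-bla cells (2,000/well, 0.5% dialyzed FBS); incubate 5 hrs at 37C; pin-transfer compounds or DMSO; incubate 17 hrs; add LiveBLAzer B/G substrate CCF4-AM; measure reporter activation by FRET.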
# [15] = qHTS assay to identify small molecule agonists of the estrogen related receptor (ERR) signaling pathway from Tox21 library (AID 1224849; calls by dose curve; also: nearly all actives have a fitted effect of over 15% in size); details: ERR reporter cell line, ONE-Glo luciferase, 18 h; at 92.4 µM (top of the series) unless noted
# In short: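 Agonist signal is luciferase luminescence from an ERR reporter cell line treated 18 h at 37 C with DMSO-dissolved compounds, read 30 min after ONE-Glo addition at room temperature.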
# [16] = qHTS RealTime-Glo MT Cell Viability Assay in HEK293 cells - 16 hour (AID 1224872); also: nearly all actives have a fitted effect of over 50% in size; also: potency is read from the fitted curve at half-maximal effect
# In short: (§5)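 Homogeneous bioluminescent viability format in HEK293 cells (600 cells/well). Following 5 h at 37 C/5% CO2, 23 nL compound was pintooled; the signal was measured repeatedly during 40 h incubation.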
# [17] = qHTS RealTime-Glo MT Cell Viability Assay in HEK293 cells - 40 hour (AID 1224874); details: RealTime-Glo luminescence; max response: active compounds read low; also: nearly all actives have a fitted effect of over 50% in size; also: potency is read from the fitted curve at half-maximal effect
# In short: (§6)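 Nonlytic bioluminescent viability monitoring. HEK293 at 600 cells/well with reagent; 5 h settle; compound transfer by pintool; plates held at 37 C and read at set time points.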
# [18] = qHTS RealTime-Glo MT Cell Viability Assay in HEK293 cells - 32 hour (AID 1224868); also: nearly all actives have a fitted effect of over 50% in size; also: potency is read from the fitted curve at half-maximal effect
# In short: as §5
# [19] = qHTS RealTime-Glo MT Cell Viability Assay in HEK293 cells - 0 hour (AID 1224880); also: nearly all actives have a fitted effect of over 45% in size; also: potency is read from the fitted curve at half-maximal effect
# In short: as §6
# [20] = qHTS assay to identify small molecule antagonists of the estrogen related receptor (ERR) signaling pathway from Tox21 library (AID 1224848); also: nearly all actives have a fitted effect of over 50% in size; also: potency is read from the fitted curve at half-maximal effect
# In short: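 ERR reporter cell line (from NTP) seeded 2,000 cells/well, rested 6 h at 37 C/5% CO2, then pin-dosed with compounds in DMSO. After 18 h at 37 C, ONE-Glo added; luminescence read after 30 min at room temperature.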
structure (smiles),measurement,setting,value
CCC(C)N(C)C(=O)c1cc2ccccc2c(-c2ccccc2Cl)n1 (configuration not stated),Potency,[1],inactive
same,Potency,[2],inactive
same,Potency,[3],inactive
same,Potency,[4],inactive
same,Potency,[5],inactive
same,Potency,[6],inactive
same,Potency,[7],inactive
same,Potency,[8],inactive
same,Potency,[9],inactive
same,Potency,[10],inactive
same,Potency,[11],inactive
same,Potency,[12],25.2 µM (active)
same,Potency,[13],28.2 µM (active)
O=C(O)Cc1sc(-c2ccccc2)nc1-c1ccc(Cl)cc1,outcome,[14],inactive
same,Potency,[3],inactive
same,"activity change, positive = activation",[15],-15.3% [at 42.5 µM]
same,Potency,[4],inactive
same,Potency,[5],inactive
same,Potency,[7],inactive
same,Potency,[16],inactive
same,Potency,[8],inactive
same,max response,[17],0.938%
same,Potency,[9],inactive
same,Potency,[10],inactive
same,Potency,[11],inactive
same,Potency,[12],inactive
same,Potency,[13],inactive
O=S1(=O)N=C(O)c2ccccc21,Potency,[2],inactive
same,outcome,[14],inactive
same,Potency,[3],inactive
same,Potency,[4],inactive
same,Potency,[18],inactive
same,Potency,[5],inactive
same,Potency,[6],inactive
same,Potency,[7],inactive
same,Potency,[16],inactive
same,Potency,[8],inactive
same,max response,[17],2.61%
same,Potency,[9],inactive
same,Potency,[10],inactive
same,Potency,[11],inactive
same,Potency,[19],inactive
CC(C(=O)O)c1ccc(C(=O)c2ccccc2)s1 (configuration not stated),Potency,[1],inactive
same,Potency,[3],inactive
same,Potency,[4],inactive
same,Potency,[18],inactive
same,Potency,[5],inactive
same,Potency,[6],inactive
same,Potency,[16],inactive
same,Potency,[8],inactive
same,max response,[17],4.65%
same,Potency,[9],inactive
same,Potency,[10],inactive
same,Potency,[11],inactive
same,Potency,[12],inactive
same,Potency,[13],inactive
same,Potency,[19],inactive
C=CC(=O)OCCOC(=O)CCC(=O)O,Potency,[2],inactive
same,outcome,[14],inactive
same,"activity change, positive = activation",[15],67.1% (active)
same,Potency,[4],inactive
same,Potency,[18],inactive
same,Potency,[5],inactive
same,Potency,[6],inactive
same,Potency,[7],inactive
same,Potency,[16],inactive
same,Potency,[8],inactive
same,max response,[17],19.5%
same,Potency,[9],inactive
same,Potency,[10],inactive
same,Potency,[11],inactive
same,Potency,[12],inactive
same,Potency,[13],inactive
same,Potency,[19],inactive
CC(=O)CC(=O)c1ccccc1,outcome,[14],inactive
same,Potency,[3],inactive
same,Potency,[20],inactive
same,"activity change, positive = activation",[15],14.5%
same,Potency,[4],inactive
same,Potency,[5],inactive
same,Potency,[16],inactive
same,Potency,[8],inactive
same,Potency,[10],inactive
same,Potency,[11],inactive
same,Potency,[12],inactive
same,Potency,[13],inactive
same,Potency,[19],inactive
Nc1nc(CC(=O)O)cs1,Potency,[2],inactive
same,outcome,[14],inactive
same,Potency,[20],61.3 µM (active)
same,"activity change, positive = activation",[15],-48.9%
same,Potency,[4],inactive
same,Potency,[5],inactive
same,Potency,[6],inactive
same,Potency,[7],inactive
same,Potency,[16],inactive
same,Potency,[8],inactive
same,Potency,[9],inactive
same,Potency,[10],inactive
same,Potency,[11],inactive
same,Potency,[12],inactive
same,Potency,[13],inactive
same,Potency,[19],inactive
Cc1cc(O)ccc1N,outcome,[14],inactive
same,"activity change, positive = activation",[15],-16.6%
same,Potency,[4],inactive
same,Potency,[18],49.2 µM (active)
same,Potency,[5],inactive
same,Potency,[6],inactive
same,Potency,[7],34.9 µM (active)
same,Potency,[16],49.2 µM (active)
same,Potency,[9],34.9 µM (active)
same,Potency,[10],inactive
same,Potency,[11],inactive
same,Potency,[12],inactive
same,Potency,[19],12.4 µM (active)
ClC(Cl)(Cl)c1ccc(C(Cl)(Cl)Cl)cc1,Potency,[1],inactive
same,outcome,[14],inactive
same,Potency,[4],inactive
same,Potency,[18],inactive
same,Potency,[5],inactive
same,Potency,[16],inactive
same,Potency,[8],inactive
same,Potency,[9],inactive
same,Potency,[10],inactive
same,Potency,[11],inactive
same,Potency,[12],inactive
same,Potency,[13],inactive
O=C(O)Cc1cc(I)c(Oc2ccc(O)c(I)c2)c(I)c1,Potency,[1],38.9 µM (active)
same,Potency,[3],inactive
same,Potency,[20],27.3 µM (active)
same,"activity change, positive = activation",[15],-36.3%
same,Potency,[4],inactive
same,Potency,[18],inactive
same,Potency,[5],inactive
same,Potency,[6],inactive
same,Potency,[7],inactive
same,Potency,[16],inactive
same,Potency,[8],inactive
same,max response,[17],4.51%
same,Potency,[9],inactive
same,Potency,[10],inactive
same,Potency,[11],inactive
same,Potency,[12],inactive
same,Potency,[13],inactive
C=Cc1c(C)c2cc3[nH]c(cc4nc(cc5nc(cc1[nH]2)C(C)=C5CCC(=O)O)C(CCC(=O)O)=C4C)c(C)c3C=C,Potency,[1],19 µM (active)
same,Potency,[3],inactive
same,"activity change, positive = activation",[15],-18% [at 42.5 µM]
same,Potency,[4],inactive
same,Potency,[18],inactive
same,Potency,[5],inactive
same,Potency,[6],inactive
same,Potency,[7],inactive
same,Potency,[16],inactive
same,Potency,[8],inactive
same,max response,[17],-11.2%
same,Potency,[10],inactive
same,Potency,[11],inactive
same,Potency,[12],inactive
same,Potency,[13],inactive
same,Potency,[19],inactive
CCCCCCOC(=O)CCC,Potency,[2],inactive
same,outcome,[14],inactive
same,Potency,[3],inactive
same,Potency,[4],inactive
same,Potency,[18],inactive
same,Potency,[5],inactive
same,Potency,[6],inactive
same,Potency,[7],inactive
same,Potency,[16],inactive
same,Potency,[8],inactive
same,max response,[17],6.13%
same,Potency,[9],inactive
same,Potency,[10],inactive
same,Potency,[11],inactive
same,Potency,[12],inactive
same,Potency,[19],inactive
Cc1ccc(C(C)c2ccc(C)c(C)c2)cc1C,Potency,[1],inactive
same,outcome,[14],inactive
same,Potency,[4],inactive
same,Potency,[18],inactive
same,Potency,[5],inactive
same,Potency,[6],inactive
same,Potency,[16],inactive
same,Potency,[8],inactive
same,Potency,[9],inactive
same,Potency,[10],inactive
same,Potency,[11],inactive
same,Potency,[12],inactive
same,Potency,[13],inactive
same,Potency,[19],inactive
Cc1ccc(O)c([C@H](CCN(C(C)C)C(C)C)c2ccccc2)c1,Potency,[2],inactive
same,outcome,[14],inactive
same,Potency,[4],inactive
same,Potency,[18],inactive
same,Potency,[5],inactive
same,Potency,[6],inactive
same,Potency,[7],inactive
same,Potency,[16],inactive
same,Potency,[8],inactive
same,Potency,[9],inactive
same,Potency,[10],inactive
same,Potency,[11],inactive
same,Potency,[12],21.3 µM (active)
same,Potency,[13],23.9 µM (active)
same,Potency,[19],inactive
CC(C)(C)C(=O)OCOP(=O)(COCCn1cnc2c(N)ncnc21)OCOC(=O)C(C)(C)C,Potency,[2],277 nM (active)
same,outcome,[14],inactive
same,Potency,[3],inactive
same,"activity change, positive = activation",[15],-1.22% [at 42.5 µM]
same,Potency,[4],inactive
same,Potency,[18],0.756 µM (active)
same,Potency,[5],inactive
same,Potency,[6],inactive
same,Potency,[7],inactive
same,Potency,[8],inactive
same,Potency,[17],848 nM (active)
same,Potency,[9],inactive
same,Potency,[10],inactive
same,Potency,[11],inactive
same,Potency,[12],inactive
same,Potency,[13],inactive
